The panel holds about 79,000 compounds, 15% with a hit somewhere; the sample as a whole holds those more often. Active and inactive are the calls of the source. Cut-off read from the data, not from the text of the source: active = growth inhibition above about 70%; inactive = the rest. Where a SMILES comes first, the peptide text is derived from it. [ ]: non-standard residue; d: D form. The star is where a group is joined. ξ: configuration not given here. NMeY = CN[C@@H](Cc1ccc(O)cc1)C(=O)O; Cbz = O=C(OCc1ccccc1)*; ξA = CC(N)C(=O)O

The first test in a line: NCI Yeast Anticancer Drug Screen. Data for the rad50 strain (AID 155).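 Note: 0% = growth of vehicle-only cultures of the same strain.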 Particulars: S. cerevisiae rad50 strain growth inhibition; at 50.0 µM; active compounds read high. In short, it runs like this: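 Relative growth inhibition (compound vs vehicle) was measured in yeast with a defined repair-gene alteration.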
Consider `Oc1cccc(NCNC2Nc3ccccc3N2)c1`, for which the growth inhibition is 6.5% (inactive).

For the molecule `CCCCCCC1CCC(=O)CC1`, the growth inhibition is 31.9% (inactive).

On to `CCOS(=O)(=O)CC(C)C(C)C` (stereo not given), for which the growth inhibition is 4.75% (inactive).

For the molecule `O=c1[nH]/c(=C/c2ccc3c(c2)OCO3)c(=O)[nH]/c1=C/c1ccc2c(c1)OCO2`, the growth inhibition is -24.2% (inactive).

For `Nc1nc(C(=O)O)c(N=Nc2ccccc2)c(=O)[nH]1`, the growth inhibition is 31.1% (inactive).

With `COc1ccc2c(c1)CCC1=C2CC2C(=O)C1(C)CCC2(C)OC(C)=O` (stereo not given), the growth inhibition is -4.35% (inactive).

Turning to `COc1ccc(-c2cc(=O)c3cc(C)c(C)c(C#N)c3o2)cc1`, the growth inhibition is -25.9% (inactive).

With `CCC(C(=O)O)C(=O)O`, the growth inhibition was -16.9% (inactive).

On to `O=C(Nc1cc(C(F)(F)F)ccc1Cl)c1ccccc1F`, for which the growth inhibition is 17.1% (inactive).

Consider `Nc1nc(-c2ccccc2)cc(-c2cc(Cl)ccc2O)n1`, for which the growth inhibition is 13.9% (inactive).

`O=C1NC(Cc2ccc(O)cc2)C(=O)N1c1ccccc1O` (stereo not given): the growth inhibition was 2.5% (inactive).

For `CC1=NN(C(=O)c2ccc(Cl)cc2)C(=O)/C1=C/c1ccco1`, the growth inhibition was -8.85% (inactive).

As for `CC1CCC2C(C)C3C(CC4C5CC=C6CC(O)CCC6(C)C5CCC43C=O)N2C1` (stereo not given), the growth inhibition was 30.3% (inactive).

Consider `ClC(c1ccccc1)c1cccc2ccccc12` (stereo not given), for which the growth inhibition is 30.6% (inactive).

As for `O=C(O)CNc1ncnc2[nH]ncc12`, the growth inhibition is 7% (inactive).

Turning to `C=C(CN(CC)CC)C1(c2ccccc2)CC2(CCCC2)C(=O)O1` (stereo not given), the growth inhibition was 20.9% (inactive).

`CCOC(=O)c1c(C)c2c(n1C)CCC(C(=O)OCC)C2=O` (stereo not given): the growth inhibition was -3.15% (inactive).

With `O=C(NNC(O)C(F)(F)F)c1ccccc1` (stereo not given), the growth inhibition was 12.3% (inactive).

With `CCC(C)CCC(=O)C(C)C=O` (stereo not given), the growth inhibition is -0.8% (inactive).

Consider `O=C(/C(=C/c1ccc(Cl)cc1)c1ccccc1)c1ccccc1`, for which the growth inhibition was 9.2% (inactive).

As to `O=C(NNC(=S)Nc1ccc(Cl)cc1)C12CC3CC(CC(C3)C1)C2`, the growth inhibition is -9.4% (inactive).

With `O=c1cc(NCc2c(Cl)cccc2[N+](=O)[O-])[nH]c(=O)[nH]1`, the growth inhibition is -8.8% (inactive).

Consider `OCC1CCCC(n2cnc3c(=S)nc[nH]c32)O1` (stereo not given), for which the growth inhibition was -8.4% (inactive).

`COc1cc(CC2C(=O)OCC2C2(c3ccc4c(c3)OCO4)SCCCS2)cc(OC)c1OC` (stereo not given): the growth inhibition was 10.4% (inactive).

For `COc1ccc(C[C@@H](C(=O)N[C@@H](C)C(N)=O)N(C)C(=O)[C@@H]2CCCN2C(=O)[C@H](CC(C)C)NC(=O)C(C)NC(=O)OCc2ccccc2)cc1` (stereo not given in full) (Cbz-[ξA]LP[NMeY](Me)A-NH2), the growth inhibition is 29.1% (inactive).

Take `CC1=COC(=O)[C@@H]2[C@@H](C)CC[C@@H]12`: the growth inhibition is 1.1% (inactive).

Turning to `C=C(C)CC1CC(=O)OC1=O` (stereo not given), the growth inhibition was 26% (inactive).

As to `CNCCC(C(=O)O)c1ccccc1` (stereo not given), the growth inhibition is -12.1% (inactive).

On to `COc1ccc(OC)c(-c2nc3ccccc3c(=O)[nH]2)c1`, for which the growth inhibition was 9.1% (inactive).

Regarding `Nc1ccc2c(c1)NCC2`, the growth inhibition was -27.6% (inactive).

Consider `CSc1[nH]c2ncnc(Cl)c2c1C#N`, for which the growth inhibition is 23.6% (inactive).

Turning to `COc1ccc(Nc2nc(C#N)c(N)s2)cc1`, the growth inhibition is 3.75% (inactive).

On to `OC12CC/C(=N/OCc3ccccc3)CC1c1ccccc12` (stereo not given), for which the growth inhibition is 11.2% (inactive).

`O=C(O)c1ccccc1C(=O)OCc1ccccc1`: the growth inhibition was -0.15% (inactive).

Turning to `O=C(CCl)OCC(CCl)OC(=O)CCl` (stereo not given), the growth inhibition is -3.6% (inactive).

In the case of `Cn1cnc2c(Cl)ncnc21`, the growth inhibition was 12.9% (inactive).

For the molecule `CC1CCCC(C(O)(C(=O)O)C2CCCCC2)C1` (stereo not given), the growth inhibition is 23.2% (inactive).

In the case of `CC(C(=O)O)C(C)C(=O)Nc1ccccc1` (stereo not given), the growth inhibition is 33.9% (inactive).

Consider `COC(=O)C(=O)C1(c2ccccc2)CCCC(CN(C)C)=C1O` (stereo not given), for which the growth inhibition is 3.35% (inactive).

Take `[Cl][Bi]([O]c1ccccn1)[O]c1ccccn1`: the growth inhibition was 9.9% (inactive).

Another test is described as follows: NCI Yeast Anticancer Drug Screen. Data for the mec2-1 strain (AID 157). Particulars: S. cerevisiae mec2-1 strain, at 50.0 µM, active compounds read high. In short, it runs like this:
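mec2-1 yeast strain, carrying an alteration in DNA damage repair or cell cycle control, was exposed to compounds; growth inhibition was measured relative to vehicle-treated controls.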
Regarding `Oc1cccc(NCNC2Nc3ccccc3N2)c1`, the growth inhibition is 14.7% (inactive).

With `CCCCCCC1CCC(=O)CC1`, the growth inhibition is 4.3% (inactive).

In the case of `CCOS(=O)(=O)CC(C)C(C)C` (stereo not given), the growth inhibition is -17.3% (inactive).

For the molecule `O=c1[nH]/c(=C/c2ccc3c(c2)OCO3)c(=O)[nH]/c1=C/c1ccc2c(c1)OCO2`, the growth inhibition is -20% (inactive).

With `Nc1nc(C(=O)O)c(N=Nc2ccccc2)c(=O)[nH]1`, the growth inhibition was -10.2% (inactive).

On to `COc1ccc2c(c1)CCC1=C2CC2C(=O)C1(C)CCC2(C)OC(C)=O` (stereo not given), for which the growth inhibition was -11.1% (inactive).

`COc1ccc(-c2cc(=O)c3cc(C)c(C)c(C#N)c3o2)cc1`: the growth inhibition was -29.6% (inactive).

Consider `CCC(C(=O)O)C(=O)O`, for which the growth inhibition is -38.4% (inactive).

For the molecule `O=C(Nc1cc(C(F)(F)F)ccc1Cl)c1ccccc1F`, the growth inhibition is 29.1% (inactive).

In the case of `Nc1nc(-c2ccccc2)cc(-c2cc(Cl)ccc2O)n1`, the growth inhibition is -0.55% (inactive).

Regarding `O=C1NC(Cc2ccc(O)cc2)C(=O)N1c1ccccc1O` (stereo not given), the growth inhibition was 0.95% (inactive).

With `CC1=NN(C(=O)c2ccc(Cl)cc2)C(=O)/C1=C/c1ccco1`, the growth inhibition was -28.9% (inactive).

For the molecule `CC1CCC2C(C)C3C(CC4C5CC=C6CC(O)CCC6(C)C5CCC43C=O)N2C1` (stereo not given), the growth inhibition is 19.9% (inactive).

With `ClC(c1ccccc1)c1cccc2ccccc12` (stereo not given), the growth inhibition is -2.45% (inactive).

`O=C(O)CNc1ncnc2[nH]ncc12`: the growth inhibition was -25.1% (inactive).

Regarding `C=C(CN(CC)CC)C1(c2ccccc2)CC2(CCCC2)C(=O)O1` (stereo not given), the growth inhibition was 23.9% (inactive).

As for `CCOC(=O)c1c(C)c2c(n1C)CCC(C(=O)OCC)C2=O` (stereo not given), the growth inhibition was 9.4% (inactive).

With `O=C(NNC(O)C(F)(F)F)c1ccccc1` (stereo not given), the growth inhibition was 2.4% (inactive).

Consider `CCC(C)CCC(=O)C(C)C=O` (stereo not given), for which the growth inhibition is -7.3% (inactive).

Take `O=C(/C(=C/c1ccc(Cl)cc1)c1ccccc1)c1ccccc1`: the growth inhibition is -28.4% (inactive).

Regarding `O=C(NNC(=S)Nc1ccc(Cl)cc1)C12CC3CC(CC(C3)C1)C2`, the growth inhibition was 6.15% (inactive).

For the molecule `O=c1cc(NCc2c(Cl)cccc2[N+](=O)[O-])[nH]c(=O)[nH]1`, the growth inhibition is 37.5% (inactive).

For `OCC1CCCC(n2cnc3c(=S)nc[nH]c32)O1` (stereo not given), the growth inhibition is -21.8% (inactive).

On to `COc1cc(CC2C(=O)OCC2C2(c3ccc4c(c3)OCO4)SCCCS2)cc(OC)c1OC` (stereo not given), for which the growth inhibition is 8.3% (inactive).

On to `COc1ccc(C[C@@H](C(=O)N[C@@H](C)C(N)=O)N(C)C(=O)[C@@H]2CCCN2C(=O)[C@H](CC(C)C)NC(=O)C(C)NC(=O)OCc2ccccc2)cc1` (stereo not given in full) (Cbz-[ξA]LP[NMeY](Me)A-NH2), for which the growth inhibition was 28.9% (inactive).

As to `CC1=COC(=O)[C@@H]2[C@@H](C)CC[C@@H]12`, the growth inhibition was -3.65% (inactive).

Take `C=C(C)CC1CC(=O)OC1=O` (stereo not given): the growth inhibition was -16.4% (inactive).

`CNCCC(C(=O)O)c1ccccc1` (stereo not given): the growth inhibition was -7.25% (inactive).

`COc1ccc(OC)c(-c2nc3ccccc3c(=O)[nH]2)c1`: the growth inhibition is 10.8% (inactive).

Consider `Nc1ccc2c(c1)NCC2`, for which the growth inhibition was -45.7% (inactive).

For the molecule `CSc1[nH]c2ncnc(Cl)c2c1C#N`, the growth inhibition was 10.3% (inactive).

As to `COc1ccc(Nc2nc(C#N)c(N)s2)cc1`, the growth inhibition was -12.6% (inactive).

In the case of `OC12CC/C(=N/OCc3ccccc3)CC1c1ccccc12` (stereo not given), the growth inhibition was -22.9% (inactive).

Regarding `O=C(O)c1ccccc1C(=O)OCc1ccccc1`, the growth inhibition was 16.1% (inactive).

Regarding `O=C(CCl)OCC(CCl)OC(=O)CCl` (stereo not given), the growth inhibition is 29.1% (inactive).

As for `Cn1cnc2c(Cl)ncnc21`, the growth inhibition is 34.5% (inactive).

Regarding `CC1CCCC(C(O)(C(=O)O)C2CCCCC2)C1` (stereo not given), the growth inhibition is 12.6% (inactive).

Consider `CC(C(=O)O)C(C)C(=O)Nc1ccccc1` (stereo not given), for which the growth inhibition was 6.15% (inactive).

Take `COC(=O)C(=O)C1(c2ccccc2)CCCC(CN(C)C)=C1O` (stereo not given): the growth inhibition is -0.15% (inactive).

In the case of `[Cl][Bi]([O]c1ccccn1)[O]c1ccccn1`, the growth inhibition was -1.55% (inactive).

For the origin of these results see PubChem BioAssay (NCI).
